# Test results: paper PMC7862700, “An all-to-all approach to the identification of sequence-specific readers for epigenetic DNA modifications on cytosine”
# What was measured:
# Assay in all cases: DAPPL (digital affinity profiling via proximity ligation, sequencing); 10 mM Tris-HCl pH 7.5, 50 mM NaCl, 1 mM DTT, 4% glycerol, room temperature, 30 min; GST-TFs on glutathione beads, 16-mer random dsDNA library, 0.1% formaldehyde crosslink after washing; high values mean tight binding
# [1] = biological target: T1, FLI1 (Homo sapiens, UniProt Q01543 1-452); conditions: protein: recombinant; tags: N-terminal GST; dsDNA, one strand shown
# T1 sequence: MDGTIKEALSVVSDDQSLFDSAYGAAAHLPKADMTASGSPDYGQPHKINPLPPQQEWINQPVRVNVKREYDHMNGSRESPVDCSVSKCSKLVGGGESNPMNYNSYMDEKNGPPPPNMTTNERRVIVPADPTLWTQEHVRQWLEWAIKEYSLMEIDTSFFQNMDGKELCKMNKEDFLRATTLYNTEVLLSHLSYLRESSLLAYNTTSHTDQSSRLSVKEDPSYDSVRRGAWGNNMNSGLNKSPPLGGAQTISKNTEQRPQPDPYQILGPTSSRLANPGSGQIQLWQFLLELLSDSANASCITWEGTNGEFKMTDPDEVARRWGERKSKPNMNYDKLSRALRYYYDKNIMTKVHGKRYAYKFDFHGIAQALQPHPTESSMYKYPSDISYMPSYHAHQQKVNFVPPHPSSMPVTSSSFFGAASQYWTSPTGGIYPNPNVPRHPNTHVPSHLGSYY
# Method in brief: (§1)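 Beads coated with glutathione captured GST-fused human transcription factors that had been expressed in yeast, and the factors were then given DNA barcodes and pooled with a tag-only sample. The pools were incubated with 200 nmole of a random double-stranded 16-mer DNA library in Tris/NaCl/DTT/glycerol buffer for 30 min at room temperature, washed, crosslinked with 0.1% formaldehyde and proximity-ligated with BsaI/T4 ligase at 37 °C for 1 h. PCR amplification and Illumina NextSeq500 sequencing came last. Binding signal is each hexamer's read frequency for a factor divided by its frequency for the tag-only sample.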
# [2] = biological target: T2, ELK1 (Homo sapiens, UniProt P19419 1-428); conditions: protein: recombinant; tags: N-terminal GST; dsDNA, one strand shown
# T2 sequence: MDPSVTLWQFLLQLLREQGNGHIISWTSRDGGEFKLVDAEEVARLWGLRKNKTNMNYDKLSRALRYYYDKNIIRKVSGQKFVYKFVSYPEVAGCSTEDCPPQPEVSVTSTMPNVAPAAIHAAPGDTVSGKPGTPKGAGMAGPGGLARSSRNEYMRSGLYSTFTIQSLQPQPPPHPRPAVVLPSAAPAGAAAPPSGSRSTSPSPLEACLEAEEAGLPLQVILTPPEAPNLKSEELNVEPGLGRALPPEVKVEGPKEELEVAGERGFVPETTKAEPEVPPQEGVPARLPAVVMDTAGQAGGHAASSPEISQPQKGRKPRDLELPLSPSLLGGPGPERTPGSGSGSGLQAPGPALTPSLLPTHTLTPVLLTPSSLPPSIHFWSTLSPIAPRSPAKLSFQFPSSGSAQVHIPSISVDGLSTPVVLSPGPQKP
# Method in brief: as §1
# [3] = biological target: T3, GABPA (Homo sapiens, UniProt Q06546 1-454); conditions: protein: recombinant; tags: N-terminal GST; dsDNA, one strand shown
# T3 sequence: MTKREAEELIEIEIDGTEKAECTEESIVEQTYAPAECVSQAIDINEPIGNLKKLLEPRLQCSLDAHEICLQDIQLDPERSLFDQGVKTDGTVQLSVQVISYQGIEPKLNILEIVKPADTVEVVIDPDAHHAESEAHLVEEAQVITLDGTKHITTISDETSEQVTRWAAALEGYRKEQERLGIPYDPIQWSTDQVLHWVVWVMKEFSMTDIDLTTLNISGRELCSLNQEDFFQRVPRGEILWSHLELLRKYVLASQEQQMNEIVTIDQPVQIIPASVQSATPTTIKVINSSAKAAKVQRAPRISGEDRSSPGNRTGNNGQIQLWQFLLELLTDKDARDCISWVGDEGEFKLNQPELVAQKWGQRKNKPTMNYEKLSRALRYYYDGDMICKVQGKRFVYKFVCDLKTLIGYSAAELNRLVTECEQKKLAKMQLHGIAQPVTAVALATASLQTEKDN
# Method in brief: as §1
# [4] = biological target: T4, ERG (Homo sapiens, UniProt P11308 1-479); conditions: protein: recombinant; tags: N-terminal GST; dsDNA, one strand shown
# T4 sequence: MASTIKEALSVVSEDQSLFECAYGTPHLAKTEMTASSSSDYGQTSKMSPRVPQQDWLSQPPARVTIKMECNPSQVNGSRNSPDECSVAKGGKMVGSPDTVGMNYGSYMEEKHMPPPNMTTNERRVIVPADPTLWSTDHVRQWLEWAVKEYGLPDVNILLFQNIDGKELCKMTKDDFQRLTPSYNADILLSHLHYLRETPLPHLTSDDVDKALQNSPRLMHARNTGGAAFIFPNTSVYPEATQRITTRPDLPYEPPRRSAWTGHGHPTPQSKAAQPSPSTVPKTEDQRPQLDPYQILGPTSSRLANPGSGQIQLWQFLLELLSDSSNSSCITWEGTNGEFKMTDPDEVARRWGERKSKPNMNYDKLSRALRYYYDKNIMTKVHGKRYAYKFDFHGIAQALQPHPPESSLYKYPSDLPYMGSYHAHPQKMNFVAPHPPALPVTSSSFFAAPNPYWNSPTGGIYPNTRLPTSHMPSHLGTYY
# Method in brief: as §1
# [5] = biological target: ELF1 (Homo sapiens, UniProt P32519 1-619); conditions: protein: recombinant; tags: N-terminal GST; dsDNA, one strand shown
# Chain of ELF1 (P32519 whole entry): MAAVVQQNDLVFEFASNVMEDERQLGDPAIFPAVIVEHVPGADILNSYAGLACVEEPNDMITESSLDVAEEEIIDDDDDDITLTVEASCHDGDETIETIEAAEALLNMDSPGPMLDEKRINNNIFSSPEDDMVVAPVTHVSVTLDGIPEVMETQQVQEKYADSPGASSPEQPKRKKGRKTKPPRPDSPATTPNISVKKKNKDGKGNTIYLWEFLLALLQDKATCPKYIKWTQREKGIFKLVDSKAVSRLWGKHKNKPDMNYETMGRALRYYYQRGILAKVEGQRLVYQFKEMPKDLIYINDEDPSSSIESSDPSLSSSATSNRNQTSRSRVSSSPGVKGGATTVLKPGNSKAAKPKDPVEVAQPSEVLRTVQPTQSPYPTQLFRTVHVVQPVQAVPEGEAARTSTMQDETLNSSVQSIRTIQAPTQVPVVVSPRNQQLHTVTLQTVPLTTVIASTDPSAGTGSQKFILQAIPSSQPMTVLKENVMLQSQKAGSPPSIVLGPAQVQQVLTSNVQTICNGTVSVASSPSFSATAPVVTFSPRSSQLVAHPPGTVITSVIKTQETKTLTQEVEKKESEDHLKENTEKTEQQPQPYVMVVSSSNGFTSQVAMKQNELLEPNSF
# Method in brief: as §1
# [6] = biological target: T5, EHF (Homo sapiens, UniProt Q9NZC4 1-300); conditions: protein: recombinant; tags: N-terminal GST; dsDNA, one strand shown
# T5 sequence: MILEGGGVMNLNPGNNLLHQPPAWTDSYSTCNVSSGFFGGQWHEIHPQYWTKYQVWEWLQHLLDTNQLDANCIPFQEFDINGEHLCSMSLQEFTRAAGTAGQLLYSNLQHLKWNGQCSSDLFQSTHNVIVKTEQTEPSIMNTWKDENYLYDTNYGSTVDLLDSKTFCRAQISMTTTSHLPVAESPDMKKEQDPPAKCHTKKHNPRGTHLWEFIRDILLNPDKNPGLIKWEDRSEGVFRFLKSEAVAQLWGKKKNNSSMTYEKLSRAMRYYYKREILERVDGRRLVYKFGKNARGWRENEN
# Method in brief: as §1
# [7] = biological target: SPI1 (Homo sapiens, UniProt P17947 1-270); conditions: protein: recombinant; tags: N-terminal GST; dsDNA, one strand shown
# Method in brief: as §1
# [8] = biological target: SPIB (Homo sapiens, UniProt Q01892 1-262); conditions: protein: recombinant; tags: N-terminal GST; dsDNA, one strand shown
# Chain of SPIB (Q01892 whole entry): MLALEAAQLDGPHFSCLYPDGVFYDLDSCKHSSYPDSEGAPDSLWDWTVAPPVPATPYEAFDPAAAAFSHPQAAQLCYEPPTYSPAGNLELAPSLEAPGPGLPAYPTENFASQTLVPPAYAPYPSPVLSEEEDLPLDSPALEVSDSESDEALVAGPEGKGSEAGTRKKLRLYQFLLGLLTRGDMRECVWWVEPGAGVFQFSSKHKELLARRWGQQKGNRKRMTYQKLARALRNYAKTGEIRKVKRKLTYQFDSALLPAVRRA
# Method in brief: as §1
# [9] = biological target: T6, ELK3 (Homo sapiens, UniProt P41970 1-407); conditions: protein: recombinant; tags: N-terminal GST; dsDNA, one strand shown
# T6 sequence: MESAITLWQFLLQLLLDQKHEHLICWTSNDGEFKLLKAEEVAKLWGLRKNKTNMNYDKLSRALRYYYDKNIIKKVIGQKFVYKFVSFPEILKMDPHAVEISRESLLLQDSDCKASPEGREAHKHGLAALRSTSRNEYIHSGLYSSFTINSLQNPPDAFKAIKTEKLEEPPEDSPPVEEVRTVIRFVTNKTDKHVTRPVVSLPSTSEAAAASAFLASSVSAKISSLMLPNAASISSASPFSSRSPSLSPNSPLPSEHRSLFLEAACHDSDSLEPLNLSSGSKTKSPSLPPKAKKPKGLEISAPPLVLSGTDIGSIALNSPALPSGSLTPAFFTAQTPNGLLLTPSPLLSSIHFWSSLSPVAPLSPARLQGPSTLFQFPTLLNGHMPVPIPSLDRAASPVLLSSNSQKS
# Method in brief: as §1
# [10] = biological target: T7, FEV (Homo sapiens, UniProt Q99581 1-238); conditions: protein: recombinant; tags: N-terminal GST; dsDNA, one strand shown
# T7 sequence: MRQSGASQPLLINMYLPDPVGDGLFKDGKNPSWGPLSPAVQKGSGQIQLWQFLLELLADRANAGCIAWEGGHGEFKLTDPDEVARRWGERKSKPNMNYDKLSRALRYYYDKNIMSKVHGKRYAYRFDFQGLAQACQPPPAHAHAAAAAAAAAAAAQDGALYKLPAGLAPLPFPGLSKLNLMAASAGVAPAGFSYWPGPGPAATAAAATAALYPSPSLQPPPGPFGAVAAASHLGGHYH
# Method in brief: as §1
# [11] = biological target: ETV5 (Homo sapiens, UniProt P41161 1-510); conditions: protein: recombinant; tags: N-terminal GST; dsDNA, one strand shown
# Chain of ETV5 (P41161 whole entry): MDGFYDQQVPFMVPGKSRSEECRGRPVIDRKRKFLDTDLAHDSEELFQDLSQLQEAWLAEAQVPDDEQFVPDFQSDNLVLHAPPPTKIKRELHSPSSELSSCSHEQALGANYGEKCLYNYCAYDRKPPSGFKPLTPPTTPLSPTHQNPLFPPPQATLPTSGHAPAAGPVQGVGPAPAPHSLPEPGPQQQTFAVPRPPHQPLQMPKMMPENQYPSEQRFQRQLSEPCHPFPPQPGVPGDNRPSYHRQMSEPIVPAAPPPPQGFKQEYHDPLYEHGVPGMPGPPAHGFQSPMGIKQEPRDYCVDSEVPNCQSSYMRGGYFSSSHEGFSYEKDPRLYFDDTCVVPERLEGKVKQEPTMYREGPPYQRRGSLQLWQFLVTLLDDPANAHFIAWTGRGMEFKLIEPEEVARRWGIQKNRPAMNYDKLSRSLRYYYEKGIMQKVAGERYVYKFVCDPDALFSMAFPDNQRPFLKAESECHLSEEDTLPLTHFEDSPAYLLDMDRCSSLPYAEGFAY
# Method in brief: as §1
# [12] = biological target: HSF1 (Homo sapiens, UniProt Q00613 1-529); conditions: protein: recombinant; tags: N-terminal GST; chain copies: 3; dsDNA, one strand shown
# Chain of HSF1 (Q00613 whole entry): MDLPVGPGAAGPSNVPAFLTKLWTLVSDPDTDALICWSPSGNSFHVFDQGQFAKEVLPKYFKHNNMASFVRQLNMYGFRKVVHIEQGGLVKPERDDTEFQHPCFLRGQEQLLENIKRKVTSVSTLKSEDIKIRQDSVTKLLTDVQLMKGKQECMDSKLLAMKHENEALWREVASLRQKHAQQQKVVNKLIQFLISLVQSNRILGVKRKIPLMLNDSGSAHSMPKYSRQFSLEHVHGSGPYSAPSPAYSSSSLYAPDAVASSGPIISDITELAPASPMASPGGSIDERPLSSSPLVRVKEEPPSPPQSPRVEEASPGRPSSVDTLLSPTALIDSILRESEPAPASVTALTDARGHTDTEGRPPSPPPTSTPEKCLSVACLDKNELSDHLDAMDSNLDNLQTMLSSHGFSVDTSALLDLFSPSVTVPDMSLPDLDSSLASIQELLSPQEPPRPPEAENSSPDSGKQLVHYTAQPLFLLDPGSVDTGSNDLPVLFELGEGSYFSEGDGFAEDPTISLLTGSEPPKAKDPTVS
# Method in brief: as §1
# [13] = biological target: T8, SPIC (Homo sapiens, UniProt Q8N5J4 1-248); conditions: protein: recombinant; tags: N-terminal GST; dsDNA, one strand shown
# T8 sequence: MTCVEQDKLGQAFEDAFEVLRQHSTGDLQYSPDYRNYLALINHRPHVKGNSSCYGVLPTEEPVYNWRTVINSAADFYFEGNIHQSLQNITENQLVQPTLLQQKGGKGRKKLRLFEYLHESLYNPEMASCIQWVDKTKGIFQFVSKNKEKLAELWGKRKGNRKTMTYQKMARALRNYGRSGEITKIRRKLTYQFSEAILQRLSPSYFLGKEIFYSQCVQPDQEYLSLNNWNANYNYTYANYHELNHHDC
# Method in brief: as §1
# [14] = biological target: ELF4 (Homo sapiens, UniProt Q99607 1-663); conditions: protein: recombinant; tags: N-terminal GST; dsDNA, one strand shown
# Chain of ELF4 (Q99607 whole entry): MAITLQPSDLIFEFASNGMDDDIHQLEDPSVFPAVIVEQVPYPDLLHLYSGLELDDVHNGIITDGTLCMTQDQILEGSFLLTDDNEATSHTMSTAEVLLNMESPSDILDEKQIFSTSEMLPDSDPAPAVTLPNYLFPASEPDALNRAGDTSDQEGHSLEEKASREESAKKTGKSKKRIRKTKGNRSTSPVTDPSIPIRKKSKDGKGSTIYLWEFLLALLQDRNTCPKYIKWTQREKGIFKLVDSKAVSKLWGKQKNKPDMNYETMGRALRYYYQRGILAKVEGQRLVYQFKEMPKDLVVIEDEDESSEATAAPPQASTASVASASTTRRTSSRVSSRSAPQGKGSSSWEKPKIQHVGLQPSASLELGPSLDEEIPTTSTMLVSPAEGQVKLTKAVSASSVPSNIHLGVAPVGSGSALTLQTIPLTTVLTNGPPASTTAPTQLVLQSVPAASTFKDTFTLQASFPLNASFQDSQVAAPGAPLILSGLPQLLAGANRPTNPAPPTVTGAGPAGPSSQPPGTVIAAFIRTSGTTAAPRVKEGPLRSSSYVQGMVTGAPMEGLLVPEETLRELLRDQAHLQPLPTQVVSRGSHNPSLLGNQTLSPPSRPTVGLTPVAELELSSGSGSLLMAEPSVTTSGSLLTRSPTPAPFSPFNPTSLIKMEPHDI
# Method in brief: as §1
# [15] = biological target: T9, ELK4 (Homo sapiens, UniProt P28324-2 1-405); conditions: protein: recombinant; tags: N-terminal GST; dsDNA, one strand shown
# T9 sequence: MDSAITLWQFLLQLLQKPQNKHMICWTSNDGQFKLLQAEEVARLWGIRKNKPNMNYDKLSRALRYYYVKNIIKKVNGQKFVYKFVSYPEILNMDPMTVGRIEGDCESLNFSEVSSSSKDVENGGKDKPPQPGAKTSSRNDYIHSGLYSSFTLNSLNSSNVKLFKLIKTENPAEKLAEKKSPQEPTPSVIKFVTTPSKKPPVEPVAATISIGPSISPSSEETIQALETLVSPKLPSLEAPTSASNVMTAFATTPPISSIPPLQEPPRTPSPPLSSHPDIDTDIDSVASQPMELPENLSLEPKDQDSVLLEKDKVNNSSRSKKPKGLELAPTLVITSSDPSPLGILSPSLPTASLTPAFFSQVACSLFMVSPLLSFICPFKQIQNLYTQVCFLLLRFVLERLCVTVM
# Method in brief: as §1
# [16] = biological target: T10, ETV2 (Homo sapiens, UniProt O00321 1-342); conditions: protein: recombinant; tags: N-terminal GST; dsDNA, one strand shown
# T10 sequence: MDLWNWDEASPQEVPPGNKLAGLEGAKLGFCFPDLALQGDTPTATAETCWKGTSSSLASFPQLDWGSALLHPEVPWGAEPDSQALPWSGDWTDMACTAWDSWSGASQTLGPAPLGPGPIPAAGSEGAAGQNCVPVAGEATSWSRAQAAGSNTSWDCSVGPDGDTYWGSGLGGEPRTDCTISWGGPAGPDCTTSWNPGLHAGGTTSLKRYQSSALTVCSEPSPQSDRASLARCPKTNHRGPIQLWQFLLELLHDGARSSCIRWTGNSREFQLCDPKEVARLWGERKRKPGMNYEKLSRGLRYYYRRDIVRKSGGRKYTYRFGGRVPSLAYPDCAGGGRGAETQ
# Method in brief: as §1
# [17] = biological target: T11, ELF3 (Homo sapiens, UniProt P78545 1-371); conditions: protein: recombinant; tags: N-terminal GST; dsDNA, one strand shown
# T11 sequence: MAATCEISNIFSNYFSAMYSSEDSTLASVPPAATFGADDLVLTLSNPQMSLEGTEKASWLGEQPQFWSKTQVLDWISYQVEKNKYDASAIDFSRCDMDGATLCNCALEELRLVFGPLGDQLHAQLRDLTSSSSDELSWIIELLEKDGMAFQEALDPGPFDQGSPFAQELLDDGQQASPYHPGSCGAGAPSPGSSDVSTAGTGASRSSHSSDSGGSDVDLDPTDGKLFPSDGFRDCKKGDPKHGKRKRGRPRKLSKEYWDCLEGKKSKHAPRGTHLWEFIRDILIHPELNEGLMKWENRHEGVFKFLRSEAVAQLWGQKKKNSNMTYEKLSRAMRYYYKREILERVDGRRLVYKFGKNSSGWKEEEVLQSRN
# Method in brief: as §1
# [18] = biological target: CRX (Homo sapiens, UniProt O43186 1-299); conditions: protein: recombinant; tags: N-terminal GST; dsDNA, one strand shown
# Chain of CRX (O43186 whole entry): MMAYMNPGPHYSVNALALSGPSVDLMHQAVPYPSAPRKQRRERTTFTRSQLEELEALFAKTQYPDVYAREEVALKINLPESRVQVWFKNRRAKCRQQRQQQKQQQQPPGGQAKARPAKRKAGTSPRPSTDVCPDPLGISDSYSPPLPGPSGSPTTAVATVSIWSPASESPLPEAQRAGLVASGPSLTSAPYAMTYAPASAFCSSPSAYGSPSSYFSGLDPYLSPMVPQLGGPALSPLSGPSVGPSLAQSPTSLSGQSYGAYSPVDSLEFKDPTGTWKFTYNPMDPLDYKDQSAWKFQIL
# Method in brief: as §1
# [19] = biological target: ETV1 (Homo sapiens, UniProt P50549 1-477); conditions: protein: recombinant; tags: N-terminal GST; dsDNA, one strand shown
# Chain of ETV1 (P50549 whole entry): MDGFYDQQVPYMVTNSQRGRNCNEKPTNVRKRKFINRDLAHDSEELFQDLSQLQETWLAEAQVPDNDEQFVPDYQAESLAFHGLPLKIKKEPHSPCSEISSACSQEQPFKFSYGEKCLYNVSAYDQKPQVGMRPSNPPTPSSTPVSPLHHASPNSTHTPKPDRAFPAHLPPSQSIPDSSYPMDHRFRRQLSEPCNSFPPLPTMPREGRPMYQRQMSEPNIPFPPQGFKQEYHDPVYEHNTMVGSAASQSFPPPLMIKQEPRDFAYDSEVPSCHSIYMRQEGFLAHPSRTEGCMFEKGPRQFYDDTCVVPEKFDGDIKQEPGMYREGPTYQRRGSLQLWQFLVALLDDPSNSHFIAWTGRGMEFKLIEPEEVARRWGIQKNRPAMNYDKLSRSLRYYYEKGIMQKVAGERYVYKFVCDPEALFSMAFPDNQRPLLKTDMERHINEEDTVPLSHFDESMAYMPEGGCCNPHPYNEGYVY
# Method in brief: as §1
sequence,measurement,setting,value
TTGCCC,binding signal,[1],"1.37 fold enrichment (6-mer frequency, TF over GST control)"
same,binding signal,[2],"1.43 fold enrichment (6-mer frequency, TF over GST control)"
same,binding signal,[3],"1.33 fold enrichment (6-mer frequency, TF over GST control)"
same,binding signal,[4],"1.28 fold enrichment (6-mer frequency, TF over GST control)"
same,binding signal,[5],"1.3 fold enrichment (6-mer frequency, TF over GST control)"
same,binding signal,[6],"1.22 fold enrichment (6-mer frequency, TF over GST control)"
same,binding signal,[7],"1.29 fold enrichment (6-mer frequency, TF over GST control)"
same,binding signal,[8],"1.33 fold enrichment (6-mer frequency, TF over GST control)"
same,binding signal,[9],"1.23 fold enrichment (6-mer frequency, TF over GST control)"
same,binding signal,[10],"1.46 fold enrichment (6-mer frequency, TF over GST control)"
same,binding signal,[11],"1.32 fold enrichment (6-mer frequency, TF over GST control)"
same,binding signal,[12],"1.2 fold enrichment (6-mer frequency, TF over GST control)"
same,binding signal,[13],"1.28 fold enrichment (6-mer frequency, TF over GST control)"
same,binding signal,[14],"1.4 fold enrichment (6-mer frequency, TF over GST control)"
same,binding signal,[15],"1.42 fold enrichment (6-mer frequency, TF over GST control)"
same,binding signal,[16],"1.25 fold enrichment (6-mer frequency, TF over GST control)"
same,binding signal,[17],"1.33 fold enrichment (6-mer frequency, TF over GST control)"
same,binding signal,[18],"1.2 fold enrichment (6-mer frequency, TF over GST control)"
same,binding signal,[19],"1.22 fold enrichment (6-mer frequency, TF over GST control)"
